Results as given in PubChem BioAssay AID1628 (Sanford-Burnham Center for Chemical Genomics, 2009).
The whole screen tested about 190,000 compounds, of which about 930 (0.49%) were called active. This is one part of the list. Entries with a potency or affinity are not part of this list. A number with no mark means an inactive call.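 Rule for the calls: active = z-score of insulin promoter reporter brightness in nuclei below -3 at 5 µM, with at least 500 cells counted; inconclusive = wells with under 500 cells, flagged as toxic or sparse; inactive = the rest.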

assay: decrease of insulin promoter-GFP reporter – imaging, high-content screening, mouse beta cells (AID 1628); conditions: MIN6 insulin promoter GFP reporter, at 5 µM, active compounds read low

SMILES | z-score
Cc1nc2c(c(=O)n1Cc1ccccc1Cl)c1nc3ccccc3nc1n2Cc1ccco1 | -5.21 (active)
O=C(O)CCCN=Cc1c(O)c2ccccc2oc1=O | 2.46
O=C(Nc1nc(-c2ccc3c(c2)OCO3)cs1)c1ccncc1 | -4.14 (active)
CCOC(=O)COc1cccc2c(=O)n(CC(=O)NCCc3ccc(OC)c(OC)c3)ccc12 | 3.56
COc1ccccc1N1C(=O)CC(Sc2n[nH]c(-c3cccc(C)c3)n2)C1=O (stereo unspecified) | -5.2 (active)
Cc1cc2ccccn2c1C(=O)c1ccncc1 | -8.28 (active)
COC(=O)c1cc2c(-c3ccccc3)c(C)c3ccccn3c-2c1C(=O)OC | 4.22
CCC(=O)NC(Nc1ncc(C)s1)(C(=O)OC)C(F)(F)F (stereo unspecified) | 0.55
CCOc1ccccc1-c1c2cc(O)c(=O)cc-2oc2cc(O)c(O)cc12 | 8.08
COc1cc([C@@H]2[C@H]3CNCC=C3C(C#N)=C(N)C2(C#N)C#N)ccc1OC(C)C | 3.59
COc1cc2c3nnc(-c4ccc(F)cc4)c-3cn(Cc3ccc(F)cc3)c2cc1OC | 6.06
Clc1ccccc1CN(Cc1ccccc1)C(c1cccs1)c1nnnn1C1CCCC1 (stereo unspecified) | -6.23 (active)
COc1ccc(N=c2oc3cc(O)ccc3cc2C(=O)Nc2ccccn2)cc1OC | -3.17 (active)
Cc1cc(NC(=O)c2cccc(S(=O)(=O)N3CCCCCC3)c2)n(-c2ccccn2)n1 | -3.67 (active)
Cc1cc(F)c(F)c(C(=O)N2CCOCC2)c1 | 1.59
COC(=O)c1[nH]c2cccc(Cl)c2c1NC(=O)CN(C)C1CCCCC1 | 3.5
Oc1c(C=NCc2ccc(F)cc2)[nH]c2ccc(Br)c(Cl)c12 | 4.06
CC1CC(C)CN(C(=O)C(NS(=O)(=O)c2ccc3c(c2)oc(=O)n3C)C(C)C)C1 (stereo unspecified) | -5.42 (active)
CCN(CC)S(=O)(=O)c1ccc2oc(C(=O)NCc3ccc(F)cc3)c(C)c2c1 | -4.31 (active)
COc1cccc(C(=O)CN2C(=O)C(C)(C)Oc3ccc(C(=O)N4CCCCCC4)cc32)c1 | 3.58
CCC(C)(C)n1nnnc1C(c1ccccc1)N1CCN(C2CCCC2)CC1 (stereo unspecified) | -4.27 (active)
Cc1cccc(N=CC=C2OC(C)(C)C(C)(C)O2)c1 | -4.14 (active)
O=C(O)c1ccn(COc2ccc(Br)cc2)n1 | 4.62
CN(C)/C=C1/Nc2ccccc2C1=O | 4.71

SMILES | z-score
CCOc1ccc(C(=O)O)cn1 | 0.1
Cc1onc(-c2c(Cl)cccc2Cl)c1C(=O)NCc1ccco1 | -0.41
NCC12CC3CC(C1)CC(CN)(C3)C2 | 3.09
Cc1ccccc1C(=O)NC1CCN(C(=O)N2CCOCC2)CC1 | 1.27
CN1CCN(Cc2nc(N)nc(Nc3ccc4c(c3)OCCO4)n2)CC1 | 4.73
Clc1ccc(C[n+]2cc(-c3ccccc3)n3c2CCCCC3)c(Cl)c1 | -5.27 (active)
Cc1noc(C)c1CSCC(=O)N1CCN(c2ccc(F)cc2)CC1 | -3.68 (active)
NS(=O)(=O)c1ccc(NC=C2C(=O)OC3(CCCCC3)OC2=O)cc1 | 3.78
CCN(CC)c1ccc2cc(C(N)=O)/c(=N\NC(=O)c3ccncc3)oc2c1 | 5.56
COc1ccc(NC(=O)CSc2nnnn2C)c([N+](=O)[O-])c1 | 0.83
CN(c1ccccc1)c1ccc(/C=c2\s/c(=C(/C#N)C(=O)C(C)(C)C)n(Cc3ccco3)c2=O)cc1 | 12.8
O=C(CCNS(=O)(=O)c1ccc(Cl)cc1)NCc1cccs1 | 1.64
Fc1ccc(OCCOCCNCC2CCCO2)cc1 (stereo unspecified) | 1.23
COCCn1cc(C(=O)NCc2ccco2)c2c3ccccc3n(C)c2c1=O | 2.09
CC(C)=CCc1c2c(c3occ(-c4ccc(O)cc4)c(=O)c3c1O)C=CC(C)(C)O2 | -0.49
Cc1ccc(/C=N/NC(=O)NC2CCCCC2)o1 | -4.13 (active)
O=C(CN1CCN(Cc2ccc3c(c2)OCO3)CC1)N1CCc2[nH]c3ccccc3c2C1 | -4.04 (active)
CC(=O)c1n[nH]nc1Nc1nc(C)cc(C)n1 | 0.61
C=CCN1C(=O)C(O)(CC(=O)c2ccc(OC)cc2OC)c2cc(Br)ccc21 (stereo unspecified) | -4.05 (active)
C=CCn1c(=NC(=O)c2cc(-c3cccs3)nc3ccccc23)sc2cc(S(N)(=O)=O)ccc21 | 8.96
CCn1c(CN2CCCCCC2=O)nnc1SCc1cnc(-c2ccccc2)s1 | -3.13 (active)
CCc1ccc2[nH]c(=O)c(CN(Cc3nnnn3C3CCCC3)C3CCCCC3)cc2c1 | -3.09 (active)
c1ccc(-c2csc(-n3cnnn3)n2)cc1 | 3.13
N#C/C(=C\c1ccc(-c2ccc(C(=O)O)cc2)o1)c1nc2ccccc2[nH]1 | 6.2

SMILES | z-score
CC1CCCCC1NC(=O)COC(=O)c1c2c(nc3ccccc13)/C(=C/c1ccco1)CC2 (stereo unspecified) | 7.1
CCC(C)NS(=O)(=O)c1ccc(OCC(=O)N2CCC(C)CC2)cc1 (stereo unspecified) | 0.84
CC12CCC(C/C1=N/O)C2(C)C (stereo unspecified) | 0.65
CN(C)c1ccc(N/C=C/C(=O)c2ccc(F)cc2)cc1 | -5.01 (active)
Cc1ccc(-c2csc(=Nc3cccnc3)n2CCCn2ccnc2)cc1C | -3.01 (active)
CCOC(=O)c1cnn(-c2cc(C)nc3c(-c4ccccc4)cnn23)c1N | 3.62
O=C(CSc1nc(Cc2ccccc2)nc2ccccc12)Nc1nc2c(s1)CCCC2 | -3.54 (active)
O=C(CCn1cccc1)Nc1ccc(OC(F)(F)F)cc1 | 2.14
N#C/C(=C/c1ccc(N2CCOCC2)o1)c1nc2ccccc2[nH]1 | 15
CC1=CN2C(=N)/C(=C/c3ccc([N+](=O)[O-])o3)C(=O)N=C2S1 | 8.52
Cn1cnc2c(NCc3ccco3)ncnc21 | -0.11
O=C(OCC(=O)c1ccc[nH]1)c1ccccc1 | 2.07
CO/N=C/c1ccc(N2CCN(C(=O)c3ccc(F)cc3)CC2)c([N+](=O)[O-])c1 | -5.66 (active)
Cc1ccc(S(=O)(=O)Nc2ccc(=O)n(Cc3ccc(Cl)c(Cl)c3)c2)cc1 | 3.26
COc1cccc(NC(=O)N2CCN(c3nnnn3-c3ccccc3)CC2)c1 | 3.09
C/C(=N/Nc1nc(-c2ccccc2)cc(-c2ccccc2)n1)c1ccc(N)cc1 | -3.67 (active)
CN1C(=O)CC(N2CCN(Cc3ccc(Cl)cc3)CC2)C1=O (stereo unspecified) | 3.88
COc1ccc(CN(C(=O)c2ccc(-c3ccccc3)[nH]2)C(C(=O)NC(C)(C)C)c2ccncc2)cc1 (stereo unspecified) | 2.66
CC1CN(Cc2cc(=O)[nH]c(C3CC3)n2)CC(C)O1 (stereo unspecified) | -3.69 (active)
CC(C)N1CC=C2C(C#N)=C(N)C(C#N)(C#N)[C@H](c3ccoc3)[C@H]2C1 | 9.66
O=c1cc2oc3cc(O)c(O)cc3c(-c3ccccc3O)c-2cc1O | 15.3
CC1(C)CCc2c([nH]c3ccccc3c2=O)O1 | 0.3
Cc1ccc(/C(N)=N/OC(=O)c2ccc(F)cc2)cc1 | -4.16 (active)
Cc1ccccc1-n1ncc2c(SCC(=O)NCc3cccs3)ncnc21 | 3.57

SMILES | z-score
Cc1ccc(-n2c(Cc3cccs3)nnc2SCC(=O)OC(C)C)cc1 | 3.05
CCN1C(=O)CSc2ccc(C(=O)NCc3ccccc3OC)cc21 | 3.1
CCS(=O)(=O)c1ccc2oc(SCC(=O)NC3CCCC(C)C3C)nc2c1 (stereo unspecified) | 4.28
Cc1cccc(Cn2c(NCCO)nc3c2c(=O)n(C)c(=O)n3C)c1 | -9.37 (active)
CC(C)Cn1c(=O)c2c(nc3n2CCCN3CCc2ccccc2)n(C)c1=O | -4.13 (active)
O=C(Nc1ccc(S(=O)(=O)N2CCCCC2)cc1)c1ccncc1 | -3.68 (active)
CCCCn1c(O)c(/C=C/C=C/C=Nc2ccccc2)sc1=S | 4.72
N#Cc1cc([N+](=O)[O-])ccc1N1CCCC1 | -5.65 (active)
CCCOC(=O)c1ccc(NC(=O)c2cc(OC)c(OC)c(OC)c2Br)cc1 | -3.3 (active)
CCC(C)(C(=O)NC1CCCC1)N(C(=O)CNC(C)=O)c1ccccc1 (stereo unspecified) | 3.46
COc1ccc(C(c2nnnn2Cc2ccccc2)N2CCN(c3nc4ccccc4s3)CC2)cc1 (stereo unspecified) | -5.01 (active)
COc1nc(OC)nc(N2CCC(C(=O)NCc3cccs3)CC2)n1 | 3.48
O=C(Nc1ccon1)c1cccc(S(=O)(=O)N2CCCCC2)c1 | 3.46
CCCCn1c(SCC(=O)O)nc2ccccc21 | 3.5
COc1cc(/C=N/N=C(\N)c2nonc2N)cc(OC)c1OC | 3.59
COc1ccc2nc3ccccc3nc2c1 | -1.09
Cc1ccc(-c2nnc(Cc3ccc([N+](=O)[O-])cc3)o2)cc1 | 2.29
COC(=O)c1c(NC(=O)CC2Nc3cc(C)c(C)cc3NC2=O)sc(C)c1C (stereo unspecified) | 6.44
O=C(CSc1ncccn1)NC(=O)c1ccccc1 | 0.73
O=C(Nc1ccc(F)cc1)NC1CCN(Cc2ccccc2)CC1 | -3.27 (active)
CCCCN1C(=O)/C(=C/C=C2\SCCN2C)SC1=S | 13.8
CCCS(=O)(=O)NCCc1cc2ccc(C)cc2[nH]c1=O | 0.95
COc1cccc(NC(=O)N2CCCC2C(=O)NC(C)C)c1 (stereo unspecified) | -5.72 (active)
CCCCOc1ccc(-c2cc(C(F)(F)F)c(C#N)c(SCC(=O)O)n2)cc1 | 4.82
